Hits are enriched below; roughly 5.9% of the tested compounds scored in any of these assays.
Rtt109 Vps75: blocks Candida albicans Rtt109/Vps75 acetyltransferase activity. inhibition, % at 34.9 µM. 330,000 tested, 0.16% active. purified Rtt109/Vps75, ThioGlo CoA-SH fluorescence, 4 h. Q5AAJ8. AID 540336;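 active = inhibition of at least 50% in every replicate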
ABHD5 PLIN5 PPI: ABHD5-PLIN5 protein interaction inhibition. Q00G26+Q8WTS1. Split G. princeps luciferase complementation, luminescence, 4 h. inhibition, % at 4 µM. 360,000 tested, 0.78% active. AID 602281;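 active = inhibition above the mean inhibition across every tested compound plus 3 SD, cut at about 22% in these data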;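 also: 0% = DMSO only wells and the 100% control is not disclosed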
rCAG binder: binds r(CAG) RNA repeats | r(CAG) RNA repeat, TO-PRO-1 dye displacement fluorescence | inhibition, % at 3 µM | 370,000 tested, 1.3% active | AID 651821;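 active = inhibition above the plate cutoff, the mean of all test compounds on that plate plus 3 SD, cut at about 35% in these data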;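 also: 0% = DMSO alone and 100% = 100 µM mitoxantrone as full dye displacement; higher means more dye released from RNA so lower well fluorescence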
LANA-H2B inh: blocks KSHV LANA binding to histone H2A/H2B | 320,000 tested, 0.6% active | inhibition, % (concentration not given with the values) | AID 2629 | cell-free LANA-H2A/H2B peptide, fluorescence polarization; in the data active = inhibition mostly above about 10%, no sharp cut-off; inactive = mostly below about 6.7%
ALR inh: human ALR oxidase inhibition via reduced H2O2; 290,000 tested, 3.8% active; inhibition, % (test concentration not listed); P55789; purified ALR, DTT oxidation, H2O2 HRP-luminol luminescence; AID 485317;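 active = mean replicate inhibition above about 79%, with every replicate also reaching it, limit read from the data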
Target sequence (P55789 whole entry, looked up): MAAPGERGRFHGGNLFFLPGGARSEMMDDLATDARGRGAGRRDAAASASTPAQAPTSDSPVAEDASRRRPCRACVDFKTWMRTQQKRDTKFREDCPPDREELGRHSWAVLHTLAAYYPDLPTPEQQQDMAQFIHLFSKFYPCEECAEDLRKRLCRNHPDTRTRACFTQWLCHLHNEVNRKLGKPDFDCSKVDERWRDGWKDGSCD
PRMT1 FP inh: inhibitors of human PRMT1; Q99873; recombinant PRMT1, activity-based probe fluorescence polarization; inhibition, % at 2.79 µM; 370,000 tested, 1.3% active; AID 652257;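 active = inhibition above about 21% made by adding two undisclosed values, limit read from the data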
* hit, by the source's call.

For CCOC(=O)Cc1csc(NC(=O)c2sc3nc4ccc(CC)cc4cc3c2N)n1 the results were Rtt109 Vps75 -4, ABHD5 PLIN5 PPI -8, rCAG binder 44*, LANA-H2B inh 0, ALR inh -4 and PRMT1 FP inh 3.
COc1ccc2[nH]c(C(=O)O)c(NS(=O)(=O)c3ccc(F)cc3)c2c1 was read as Rtt109 Vps75 -12, ABHD5 PLIN5 PPI -14, rCAG binder 14, LANA-H2B inh 1, ALR inh 90* and PRMT1 FP inh 1.
`O=C(NNc1cccc([N+](=O)[O-])c1)/C(=C\c1cccnc1)NC(=O)c1ccccc1` gave Rtt109 Vps75 -5, ABHD5 PLIN5 PPI -2, rCAG binder 4, LANA-H2B inh -3, ALR inh 99* and PRMT1 FP inh -3.
`Cc1ccc(-c2nnc(-c3ccc4c(c3)OCO4)o2)cc1` gave Rtt109 Vps75 -1, ABHD5 PLIN5 PPI -2, rCAG binder 0, LANA-H2B inh -4, ALR inh -1 and PRMT1 FP inh 0.
`Oc1c(C(c2cccs2)N2CCC3(CC2)OCCO3)sc2ncnn12` (stereo not drawn) gave Rtt109 Vps75 1, ABHD5 PLIN5 PPI -4, rCAG binder 1, LANA-H2B inh -1, ALR inh -6 and PRMT1 FP inh 2.
`COc1ccc(-c2nc(CS(=O)(=O)CC(=O)NCCCc3ccccc3)c(C)o2)cc1` gave Rtt109 Vps75 -6, ABHD5 PLIN5 PPI -4, rCAG binder -4, LANA-H2B inh -1, ALR inh inconclusive and PRMT1 FP inh -2.
`O=C(C1CCCN1S(=O)(=O)c1ccc([N+](=O)[O-])cc1)N1CCc2ccccc2C1` (stereo not drawn) gave rCAG binder 3 and PRMT1 FP inh -2.
`CC(NCC(=O)NCC(=O)Nc1ccc(F)cc1)c1cccc(C(F)(F)F)c1` (stereo not drawn) gave Rtt109 Vps75 0, ABHD5 PLIN5 PPI -3, rCAG binder 1, LANA-H2B inh -1, ALR inh 2 and PRMT1 FP inh -4.
For CCCCn1c(O)c(/C=C2\C=NN=C2c2ccccc2)sc1=S the results were Rtt109 Vps75 8, ABHD5 PLIN5 PPI -3, rCAG binder 3, LANA-H2B inh -1, ALR inh 9 and PRMT1 FP inh 0.
COc1ccc(NC(=O)C2(C)CCN2CC2CCCCC2)cc1OC (stereo not drawn) was read as ABHD5 PLIN5 PPI 1, rCAG binder -3 and PRMT1 FP inh 2.
Screening COc1cc(/C=N/Nc2ccccn2)ccc1O returned Rtt109 Vps75 -41, ABHD5 PLIN5 PPI -1, rCAG binder -1, LANA-H2B inh 0, ALR inh 97* and PRMT1 FP inh -3.
Cc1ccc(S(=O)(=O)n2nc(OC(=O)c3ccco3)cc2N)cc1 was read as Rtt109 Vps75 3, ABHD5 PLIN5 PPI 1, rCAG binder 3, LANA-H2B inh 2, ALR inh 98* and PRMT1 FP inh 10.
CC(=O)/C(=N/Nc1cccc(Cl)c1)N1CCOCC1 was read as Rtt109 Vps75 -2, ABHD5 PLIN5 PPI -1, rCAG binder -6, LANA-H2B inh 2, ALR inh 98* and PRMT1 FP inh 4.
`C[C@H]1CN([C@@H](C)CO)S(=O)(=O)c2ccc(/C=C/c3ccccc3)cc2O[C@H]1CN(C)C(=O)NC1CCCCC1` gave ABHD5 PLIN5 PPI 4, rCAG binder 11 and PRMT1 FP inh 0.
Screening CC(=O)c1cccc(NC(=O)CSc2nc(=O)n(CCN3CCOCC3)c3c2CCCC3)c1 returned Rtt109 Vps75 0, ABHD5 PLIN5 PPI -5, rCAG binder -1, LANA-H2B inh 2, ALR inh -2 and PRMT1 FP inh -1.
Cc1ccc(-c2cc(C(=O)N3CCN(c4ncccn4)CC3)c3cc(Br)ccc3n2)o1 was read as Rtt109 Vps75 -5, ABHD5 PLIN5 PPI 10, rCAG binder 8, LANA-H2B inh -3, ALR inh 1 and PRMT1 FP inh 49*.
C#CCOCCOCCOCCNc1nc(N2CCN(C(=O)CCCCCCCCCCNC(=O)[C@H](CCCCN)n3cc(CCO)nn3)CC2)nc(N2CCN(C(=O)CCCCCCCCCCNC(=O)[C@H](CCCCN)n3cc(CCCC(=O)O)nn3)CC2)n1 was read as Rtt109 Vps75 26, ABHD5 PLIN5 PPI 16, rCAG binder 6, LANA-H2B inh 0, ALR inh -13 and PRMT1 FP inh 3.
For O=C(NCC1CCCCC1)c1cccc(-c2ccc(O)cc2)c1 the results were Rtt109 Vps75 3, ABHD5 PLIN5 PPI -5, rCAG binder 0, LANA-H2B inh -2, ALR inh 82* and PRMT1 FP inh -7.
CCOc1ccc(N=Nc2c(N)[nH][nH]c2=O)cc1 was read as Rtt109 Vps75 -12, ABHD5 PLIN5 PPI 0, rCAG binder 3, LANA-H2B inh -8, ALR inh 99* and PRMT1 FP inh 2.
Cc1ccc(NCC(=O)N/N=C/c2ccc(OC(=O)c3ccco3)cc2)cc1 was read as Rtt109 Vps75 4, ABHD5 PLIN5 PPI -2, rCAG binder 3, LANA-H2B inh 1, ALR inh 99* and PRMT1 FP inh -1.

High-throughput results: PubChem BioAssay, several laboratories
